Assay in all cases: DAPPL (digital affinity profiling via proximity ligation, sequencing); 10 mM Tris-HCl pH 7.5, 50 mM NaCl, 1 mM DTT, 4% glycerol, room temperature, 30 min; GST-TFs on glutathione beads, 16-mer random dsDNA library, 0.1% formaldehyde crosslink after washing; high values mean tight binding
One experiment deals with T1, FEV (Homo sapiens, UniProt Q99581 1-238).
T1 sequence: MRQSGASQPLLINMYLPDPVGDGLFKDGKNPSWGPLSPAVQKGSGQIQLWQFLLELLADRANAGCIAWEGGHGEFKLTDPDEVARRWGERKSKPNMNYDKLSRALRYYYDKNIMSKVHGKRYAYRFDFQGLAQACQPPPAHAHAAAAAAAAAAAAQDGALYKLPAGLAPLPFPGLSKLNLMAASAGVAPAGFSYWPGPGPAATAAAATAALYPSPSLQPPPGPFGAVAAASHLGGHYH
The note with it: protein: recombinant; tags: N-terminal GST; dsDNA, one strand shown. In short, it runs like this:
(§1)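 After expression in yeast as GST fusions, human transcription factors were bound to glutathione beads, DNA-barcoded and mixed with a tag-only sample. The pools were incubated with 200 nmole of a 16-mer random double-stranded DNA library in Tris/NaCl/DTT/glycerol buffer (30 min, room temperature), washed and crosslinked with 0.1% formaldehyde. Proximity ligation with BsaI/T4 ligase ran for 1 h at 37 °C, before PCR amplification and sequencing on an Illumina NextSeq500. Binding signal is a hexamer's read frequency for a factor divided by its frequency for the tag-only sample.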

A further experiment addresses ETV5 (Homo sapiens, UniProt P41161 1-510). The note with it: protein: recombinant; tags: N-terminal GST; dsDNA, one strand shown. In short, it runs like this: as §1
The next experiment concerns the target HSF1 (Homo sapiens, UniProt Q00613 1-529). The note with it: protein: recombinant; tags: N-terminal GST; chain copies: 3; dsDNA, one strand shown. The essentials: as §1
A further experiment has as its target T2, SPIC (Homo sapiens, UniProt Q8N5J4 1-248).
T2 sequence: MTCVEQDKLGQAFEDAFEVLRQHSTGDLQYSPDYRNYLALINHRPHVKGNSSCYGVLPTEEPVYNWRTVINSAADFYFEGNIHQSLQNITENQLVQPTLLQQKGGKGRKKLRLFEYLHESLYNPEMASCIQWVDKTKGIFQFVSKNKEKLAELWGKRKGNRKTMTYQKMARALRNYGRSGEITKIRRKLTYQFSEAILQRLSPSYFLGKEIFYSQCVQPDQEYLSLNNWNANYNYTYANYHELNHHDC
The following applies: protein: recombinant; tags: N-terminal GST; dsDNA, one strand shown. The essentials: as §1

Another experiment concerns the target ELF4 (Homo sapiens, UniProt Q99607 1-663). The following applies: protein: recombinant; tags: N-terminal GST; dsDNA, one strand shown. The essentials:
as §1

In a further experiment the target is T3, ELK4 (Homo sapiens, UniProt P28324-2 1-405).
T3 sequence: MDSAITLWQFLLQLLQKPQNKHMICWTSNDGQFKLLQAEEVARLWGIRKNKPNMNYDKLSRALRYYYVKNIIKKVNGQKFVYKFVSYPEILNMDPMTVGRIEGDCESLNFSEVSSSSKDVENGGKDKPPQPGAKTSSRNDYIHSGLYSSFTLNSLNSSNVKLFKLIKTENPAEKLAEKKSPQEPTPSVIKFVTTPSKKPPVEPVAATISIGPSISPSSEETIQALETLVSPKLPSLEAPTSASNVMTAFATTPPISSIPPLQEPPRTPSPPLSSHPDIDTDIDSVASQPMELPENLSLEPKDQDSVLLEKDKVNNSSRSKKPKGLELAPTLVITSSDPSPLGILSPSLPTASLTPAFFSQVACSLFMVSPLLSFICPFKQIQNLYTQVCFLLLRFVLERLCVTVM
The note with it: protein: recombinant; tags: N-terminal GST; dsDNA, one strand shown. The essentials:
as §1

The next experiment concerns the target T4, ETV2 (Homo sapiens, UniProt O00321 1-342).
T4 sequence: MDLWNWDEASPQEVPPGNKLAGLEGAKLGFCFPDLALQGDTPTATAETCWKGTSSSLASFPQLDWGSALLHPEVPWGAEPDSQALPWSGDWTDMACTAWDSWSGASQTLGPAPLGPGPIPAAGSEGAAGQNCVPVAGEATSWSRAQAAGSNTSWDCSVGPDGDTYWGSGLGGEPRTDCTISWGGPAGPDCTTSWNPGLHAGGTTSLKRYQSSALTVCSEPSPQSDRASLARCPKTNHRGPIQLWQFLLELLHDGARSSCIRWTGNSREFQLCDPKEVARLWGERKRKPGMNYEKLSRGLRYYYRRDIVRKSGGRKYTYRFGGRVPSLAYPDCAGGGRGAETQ
The following applies: protein: recombinant; tags: N-terminal GST; dsDNA, one strand shown. The essentials:
as §1

Another experiment has as its target T5, ELF3 (Homo sapiens, UniProt P78545 1-371).
T5 sequence: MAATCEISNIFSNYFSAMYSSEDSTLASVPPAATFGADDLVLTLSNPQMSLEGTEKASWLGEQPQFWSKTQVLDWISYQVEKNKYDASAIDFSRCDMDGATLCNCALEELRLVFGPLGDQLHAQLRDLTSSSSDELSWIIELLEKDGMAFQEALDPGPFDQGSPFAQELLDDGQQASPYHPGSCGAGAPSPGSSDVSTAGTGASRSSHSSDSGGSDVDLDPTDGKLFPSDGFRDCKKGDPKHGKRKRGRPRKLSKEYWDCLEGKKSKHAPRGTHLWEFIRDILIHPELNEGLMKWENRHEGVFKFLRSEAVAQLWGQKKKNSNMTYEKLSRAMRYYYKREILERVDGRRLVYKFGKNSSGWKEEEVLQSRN
The following applies: protein: recombinant; tags: N-terminal GST; dsDNA, one strand shown. The essentials: as §1

The next experiment concerns the target CRX (Homo sapiens, UniProt O43186 1-299). The following applies: protein: recombinant; tags: N-terminal GST; dsDNA, one strand shown. The essentials:
as §1

The target of the next experiment is ETV1 (Homo sapiens, UniProt P50549 1-477). The note with it: protein: recombinant; tags: N-terminal GST; dsDNA, one strand shown. The essentials:
as §1

The next experiment concerns the target T6, ERF (Homo sapiens, UniProt P50548 1-548).
T6 sequence: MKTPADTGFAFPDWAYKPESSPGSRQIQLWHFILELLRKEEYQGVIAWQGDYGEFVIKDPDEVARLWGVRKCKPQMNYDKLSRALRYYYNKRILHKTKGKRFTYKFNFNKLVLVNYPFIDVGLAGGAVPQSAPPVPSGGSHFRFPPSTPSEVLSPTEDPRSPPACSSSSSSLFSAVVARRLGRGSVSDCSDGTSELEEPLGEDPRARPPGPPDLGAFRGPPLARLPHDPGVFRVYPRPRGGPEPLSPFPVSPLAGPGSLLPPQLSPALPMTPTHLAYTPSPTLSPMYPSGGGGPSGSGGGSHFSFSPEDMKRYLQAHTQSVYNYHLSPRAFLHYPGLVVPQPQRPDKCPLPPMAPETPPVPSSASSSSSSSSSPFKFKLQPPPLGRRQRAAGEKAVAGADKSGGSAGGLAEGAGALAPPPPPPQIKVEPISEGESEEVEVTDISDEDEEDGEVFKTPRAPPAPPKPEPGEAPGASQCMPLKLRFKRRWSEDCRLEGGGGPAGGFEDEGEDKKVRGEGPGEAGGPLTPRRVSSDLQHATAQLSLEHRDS
The following applies: protein: recombinant; tags: N-terminal GST; dsDNA, one strand shown. The essentials:
as §1

Another experiment deals with T7, ETV3L (Homo sapiens, UniProt Q6ZN32 1-361).
T7 sequence: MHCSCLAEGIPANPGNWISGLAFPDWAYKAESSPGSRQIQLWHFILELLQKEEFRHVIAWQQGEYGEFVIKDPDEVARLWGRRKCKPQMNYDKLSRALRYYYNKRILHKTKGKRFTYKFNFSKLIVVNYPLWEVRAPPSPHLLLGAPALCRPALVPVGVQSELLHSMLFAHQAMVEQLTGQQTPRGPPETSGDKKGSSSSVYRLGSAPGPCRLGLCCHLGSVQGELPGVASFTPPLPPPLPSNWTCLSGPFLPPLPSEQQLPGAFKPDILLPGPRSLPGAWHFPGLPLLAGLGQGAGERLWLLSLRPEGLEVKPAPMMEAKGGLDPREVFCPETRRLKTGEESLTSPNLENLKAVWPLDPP
The following applies: protein: recombinant; tags: N-terminal GST; dsDNA, one strand shown. The essentials: as §1

In a further experiment the target is T8, ETS2 (Homo sapiens, UniProt P15036 1-469).
T8 sequence: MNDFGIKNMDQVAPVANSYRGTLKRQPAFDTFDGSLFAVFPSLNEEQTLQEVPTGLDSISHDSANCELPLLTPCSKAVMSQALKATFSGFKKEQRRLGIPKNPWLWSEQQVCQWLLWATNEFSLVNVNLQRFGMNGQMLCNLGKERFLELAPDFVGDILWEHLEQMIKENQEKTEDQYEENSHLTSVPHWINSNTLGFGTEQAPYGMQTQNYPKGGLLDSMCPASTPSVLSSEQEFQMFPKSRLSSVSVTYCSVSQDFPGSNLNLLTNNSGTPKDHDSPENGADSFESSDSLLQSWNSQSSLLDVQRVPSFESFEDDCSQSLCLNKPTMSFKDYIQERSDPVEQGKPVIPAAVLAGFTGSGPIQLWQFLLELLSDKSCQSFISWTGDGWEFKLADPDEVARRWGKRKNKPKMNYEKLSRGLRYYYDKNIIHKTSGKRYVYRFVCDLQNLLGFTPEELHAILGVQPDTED
The note with it: protein: recombinant; tags: N-terminal GST; dsDNA, one strand shown. In short, it runs like this:
as §1

A further experiment concerns the target T9, SPDEF (Homo sapiens, UniProt O95238 1-335).
T9 sequence: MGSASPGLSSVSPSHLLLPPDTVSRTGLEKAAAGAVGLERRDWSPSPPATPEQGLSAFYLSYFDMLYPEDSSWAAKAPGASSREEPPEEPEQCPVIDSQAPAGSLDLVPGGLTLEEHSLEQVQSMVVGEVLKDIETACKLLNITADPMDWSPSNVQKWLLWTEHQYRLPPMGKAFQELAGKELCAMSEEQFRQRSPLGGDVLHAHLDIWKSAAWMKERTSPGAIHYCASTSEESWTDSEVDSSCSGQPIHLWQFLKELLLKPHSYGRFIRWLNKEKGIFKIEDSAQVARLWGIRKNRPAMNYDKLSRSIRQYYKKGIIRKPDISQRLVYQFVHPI
The following applies: protein: recombinant; tags: N-terminal GST; dsDNA, one strand shown. The essentials:
as §1

For a further experiment, the target named is T10, ETV7 (Homo sapiens, UniProt Q9Y603 1-341).
T10 sequence: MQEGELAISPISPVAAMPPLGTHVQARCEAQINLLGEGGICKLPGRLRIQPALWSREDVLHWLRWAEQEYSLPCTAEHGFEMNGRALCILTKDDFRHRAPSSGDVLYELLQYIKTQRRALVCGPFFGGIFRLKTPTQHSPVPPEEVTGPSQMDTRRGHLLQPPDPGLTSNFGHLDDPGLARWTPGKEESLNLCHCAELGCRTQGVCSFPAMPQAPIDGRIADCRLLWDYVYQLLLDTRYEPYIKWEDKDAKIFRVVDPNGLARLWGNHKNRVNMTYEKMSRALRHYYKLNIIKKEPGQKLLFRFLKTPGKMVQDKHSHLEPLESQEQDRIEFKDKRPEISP
The note with it: protein: recombinant; tags: N-terminal GST; dsDNA, one strand shown. In short, it runs like this:
as §1

For the next experiment, the target named is T11, ELF5 (Homo sapiens, UniProt Q9UKW6-2 1-255).
T11 sequence: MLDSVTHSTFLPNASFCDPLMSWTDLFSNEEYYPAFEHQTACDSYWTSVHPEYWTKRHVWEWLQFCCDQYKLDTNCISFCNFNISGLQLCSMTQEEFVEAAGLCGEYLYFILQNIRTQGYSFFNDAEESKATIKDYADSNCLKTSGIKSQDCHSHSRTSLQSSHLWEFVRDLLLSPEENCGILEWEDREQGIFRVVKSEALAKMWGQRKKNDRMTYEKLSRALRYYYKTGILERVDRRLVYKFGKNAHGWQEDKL
The following applies: protein: recombinant; tags: N-terminal GST; dsDNA, one strand shown. In short, it runs like this:
as §1

Another experiment addresses T12, ETV3 (Homo sapiens, UniProt P41162-2 1-143).
T12 sequence: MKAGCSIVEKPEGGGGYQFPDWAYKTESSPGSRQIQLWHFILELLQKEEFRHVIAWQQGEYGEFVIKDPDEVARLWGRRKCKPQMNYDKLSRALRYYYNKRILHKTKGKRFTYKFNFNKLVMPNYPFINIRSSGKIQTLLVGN
The note with it: protein: recombinant; tags: N-terminal GST; dsDNA, one strand shown. In short, it runs like this:
as §1

The target of another experiment is ETV6 (Homo sapiens, UniProt P41212 1-452). The following applies: protein: recombinant; tags: N-terminal GST; dsDNA, one strand shown. In short, it runs like this: as §1
ETV6, sequence (P41212 whole entry): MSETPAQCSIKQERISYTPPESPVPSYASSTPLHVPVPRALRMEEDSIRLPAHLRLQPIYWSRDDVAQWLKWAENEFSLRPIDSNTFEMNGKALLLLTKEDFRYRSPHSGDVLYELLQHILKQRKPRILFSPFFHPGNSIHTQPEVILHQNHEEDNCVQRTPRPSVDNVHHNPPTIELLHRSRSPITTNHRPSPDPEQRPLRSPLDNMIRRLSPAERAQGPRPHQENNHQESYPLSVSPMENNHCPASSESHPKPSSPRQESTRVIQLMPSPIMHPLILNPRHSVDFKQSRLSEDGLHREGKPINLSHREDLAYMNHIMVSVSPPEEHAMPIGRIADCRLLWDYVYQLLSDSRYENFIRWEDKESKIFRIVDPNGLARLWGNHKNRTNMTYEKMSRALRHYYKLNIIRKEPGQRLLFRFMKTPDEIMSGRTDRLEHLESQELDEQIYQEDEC

ELF4, sequence (Q99607 whole entry): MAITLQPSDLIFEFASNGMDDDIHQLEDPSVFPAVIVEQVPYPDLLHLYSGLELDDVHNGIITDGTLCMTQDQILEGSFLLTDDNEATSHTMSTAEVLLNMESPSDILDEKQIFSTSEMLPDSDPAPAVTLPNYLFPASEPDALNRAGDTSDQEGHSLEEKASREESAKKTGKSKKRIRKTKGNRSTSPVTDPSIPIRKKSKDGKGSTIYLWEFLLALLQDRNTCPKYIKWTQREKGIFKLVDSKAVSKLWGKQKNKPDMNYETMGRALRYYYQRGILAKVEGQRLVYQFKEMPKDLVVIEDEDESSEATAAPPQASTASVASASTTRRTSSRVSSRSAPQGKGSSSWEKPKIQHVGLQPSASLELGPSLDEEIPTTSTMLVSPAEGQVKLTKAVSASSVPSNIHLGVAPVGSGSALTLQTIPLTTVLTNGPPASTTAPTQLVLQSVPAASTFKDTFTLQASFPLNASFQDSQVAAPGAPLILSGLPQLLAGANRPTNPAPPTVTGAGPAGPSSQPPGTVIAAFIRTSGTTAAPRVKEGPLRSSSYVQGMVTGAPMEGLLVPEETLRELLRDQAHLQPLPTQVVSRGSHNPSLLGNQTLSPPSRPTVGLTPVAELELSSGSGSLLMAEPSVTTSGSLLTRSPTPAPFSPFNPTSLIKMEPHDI
HSF1, sequence (Q00613 whole entry): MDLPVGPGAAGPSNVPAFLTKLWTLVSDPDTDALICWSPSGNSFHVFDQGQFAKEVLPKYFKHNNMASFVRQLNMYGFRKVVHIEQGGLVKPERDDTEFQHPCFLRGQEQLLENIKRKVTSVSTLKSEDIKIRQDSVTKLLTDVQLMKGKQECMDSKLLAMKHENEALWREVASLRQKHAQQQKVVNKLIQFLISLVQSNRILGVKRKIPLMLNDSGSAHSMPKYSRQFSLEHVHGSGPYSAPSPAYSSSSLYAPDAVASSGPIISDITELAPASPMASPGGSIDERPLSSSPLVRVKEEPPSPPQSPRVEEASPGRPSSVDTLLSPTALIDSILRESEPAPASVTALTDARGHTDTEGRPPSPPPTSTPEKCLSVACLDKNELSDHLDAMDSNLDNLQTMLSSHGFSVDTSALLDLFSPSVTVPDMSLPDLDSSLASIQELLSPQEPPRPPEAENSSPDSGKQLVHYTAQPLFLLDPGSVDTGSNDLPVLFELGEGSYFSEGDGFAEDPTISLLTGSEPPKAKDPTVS
ETV1, sequence (P50549 whole entry): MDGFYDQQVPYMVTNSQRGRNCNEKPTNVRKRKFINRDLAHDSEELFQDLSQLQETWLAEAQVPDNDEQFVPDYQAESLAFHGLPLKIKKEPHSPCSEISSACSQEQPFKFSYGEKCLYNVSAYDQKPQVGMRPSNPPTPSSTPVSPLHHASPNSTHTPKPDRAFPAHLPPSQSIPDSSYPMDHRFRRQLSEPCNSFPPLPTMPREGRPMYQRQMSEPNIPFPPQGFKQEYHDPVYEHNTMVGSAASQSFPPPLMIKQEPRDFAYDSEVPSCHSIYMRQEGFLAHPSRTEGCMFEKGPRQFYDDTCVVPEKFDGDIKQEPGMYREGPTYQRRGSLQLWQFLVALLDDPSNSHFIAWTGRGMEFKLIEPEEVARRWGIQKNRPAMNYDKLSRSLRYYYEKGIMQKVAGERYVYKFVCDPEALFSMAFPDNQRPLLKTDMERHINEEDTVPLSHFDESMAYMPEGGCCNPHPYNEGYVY
CRX, sequence (O43186 whole entry): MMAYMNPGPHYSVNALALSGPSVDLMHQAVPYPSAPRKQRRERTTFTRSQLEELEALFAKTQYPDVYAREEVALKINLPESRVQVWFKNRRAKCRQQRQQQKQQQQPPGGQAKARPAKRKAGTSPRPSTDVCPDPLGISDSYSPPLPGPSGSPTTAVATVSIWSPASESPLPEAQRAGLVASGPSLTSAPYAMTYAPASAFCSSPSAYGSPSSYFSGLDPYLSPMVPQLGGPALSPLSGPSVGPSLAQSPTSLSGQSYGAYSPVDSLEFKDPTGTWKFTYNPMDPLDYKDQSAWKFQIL
ETV5, sequence (P41161 whole entry): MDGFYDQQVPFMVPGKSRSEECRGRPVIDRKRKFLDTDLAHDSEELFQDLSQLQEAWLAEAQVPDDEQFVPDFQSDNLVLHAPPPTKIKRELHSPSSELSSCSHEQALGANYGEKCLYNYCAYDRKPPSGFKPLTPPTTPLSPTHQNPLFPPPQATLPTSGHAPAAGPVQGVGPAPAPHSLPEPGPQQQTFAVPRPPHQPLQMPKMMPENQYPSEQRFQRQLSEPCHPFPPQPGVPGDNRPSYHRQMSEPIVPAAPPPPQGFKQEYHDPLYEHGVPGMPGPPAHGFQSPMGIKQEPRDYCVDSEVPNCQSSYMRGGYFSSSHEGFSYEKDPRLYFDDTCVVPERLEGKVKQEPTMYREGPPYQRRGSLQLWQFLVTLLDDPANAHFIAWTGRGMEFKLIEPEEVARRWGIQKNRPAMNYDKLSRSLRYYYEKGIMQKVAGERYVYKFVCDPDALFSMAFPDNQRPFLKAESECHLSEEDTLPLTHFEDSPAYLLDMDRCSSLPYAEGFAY

Consider TTTGCG, for which the binding signal was 1.13 fold enrichment (6-mer frequency, TF over GST control) with FEV; 1.29 fold enrichment (6-mer frequency, TF over GST control) with ETV5; 1.3 fold enrichment (6-mer frequency, TF over GST control) in the experiment with HSF1; 1.37 fold enrichment (6-mer frequency, TF over GST control) with SPIC; 1.21 fold enrichment (6-mer frequency, TF over GST control) with ELF4; 1.03 fold enrichment (6-mer frequency, TF over GST control) with ELK4. The binding signal with ETV2 was 1.13 fold enrichment (6-mer frequency, TF over GST control); with ELF3, 1.3 fold enrichment (6-mer frequency, TF over GST control); with CRX it was 1.31 fold enrichment (6-mer frequency, TF over GST control); with ETV1, 1.34 fold enrichment (6-mer frequency, TF over GST control); with ERF it was 1.36 fold enrichment (6-mer frequency, TF over GST control); with ETV3L, 1.16 fold enrichment (6-mer frequency, TF over GST control). For the same sequence, the binding signal was 1.21 fold enrichment (6-mer frequency, TF over GST control) with ETS2; 1.2 fold enrichment (6-mer frequency, TF over GST control) in the experiment with SPDEF; 1.11 fold enrichment (6-mer frequency, TF over GST control) with ETV7; 1.16 fold enrichment (6-mer frequency, TF over GST control) with ELF5; 1.17 fold enrichment (6-mer frequency, TF over GST control) in the experiment with ETV3; 1.29 fold enrichment (6-mer frequency, TF over GST control) in the experiment with ETV6.
